{"source": "PubChem BioAssay AID743169", "about": "(National Center for Advancing Translational Sciences (NCATS), 2013)", "note": "A number with no mark means an inactive call. Calls come from the whole dose curve; as a rule, active = well fitted curve in the direction sought with a large enough effect; inactive = no such curve, though single readings can be large or run the other way.", "data": [{"target": "L-lactate dehydrogenase A chain (human) (UniProt V9HWB9)", "assay": "Extended Characterization of HPGD Inhibitors: Counterscreen Against LDHA", "conditions": "LDHA enzyme, diaphorase/resazurin coupled fluorescence; series mostly up to 57.1 µM; activity change, negative = inhibition: at the top concentration", "excerpt": "The central role of HPGD is to inactivate prostaglandins such as prostaglandin E2 (PGE2) or prostaglandin D2 (PGD2). These prostaglandins are involved in a number of processes, including inflammation, differentiation, and cellular signaling, which makes HPGD an important target for pharmacological intervention. A number of prostaglandins of particular biological interest have been identified as substrates of HPGD. […] Over-production of PGE2 has been reported to promote tumor-associated neovascularization, cell proliferation, and tumor growth. […] In order to further characterize the compounds, we ran them against an LDHA counterscreen. LDHA converts pyruvate to lactate while regenerating NAD+ from NADH. LDHA enzymatic activity is then coupled to the activity of diaphorase, which reversibly catalyzes the reaction of […] while simultaneously reducing resazurin to the fluorescent resorufin. This change in fluorescence signal (excitation 544 nm; emission, 590 nm) was monitored using the ViewLux CCD imager (Perkin Elmer). Data were normalized against no enzyme control wells and no compound control wells. NIH Chemical Genomics Center [NCGC] NIH Molecular Libraries Probe Centers Network [MLPCN] MLPCN Grant: MH084681 Assay Submitter (PI): Structural Genomics Consortium\n3 uL of LDHA enzyme in assay buffer are added to plate before 23 nL of compound/control are pinned into the solution. After a 15 min incubation, 1 uL of NADH (60 uM final) and sodium pyruvate (160 uM final) are added, incubated at 8 min at RT before another 1 uL of Diaphorase / Resazurin is added. The plate is read on the ViewLux after a 10 min RT incubation", "units": {"activity change, negative = inhibition": "%"}, "values": [{"compound": "Cc1ccc(-n2c(C)cc(-c3nnc4n3CCCCC4)c2C)cc1", "activity change, negative = inhibition": 1.62}, {"compound": "Cc1cc(-c2nnc3n2CCCCC3)c(C)n1-c1cccc(C(F)(F)F)c1", "activity change, negative = inhibition": 4.3}, {"compound": "Cc1cc(-c2nnc3n2CCCCC3)c(C)n1-c1ccc(Cl)c(Cl)c1", "activity change, negative = inhibition": 3.58}, {"compound": "O=C(c1ccc2c(c1)ncn2-c1cccc(C(F)(F)F)c1)N1CCCCC1", "activity change, negative = inhibition": 0.565}, {"compound": "Cc1cc(-c2nnc3n2CCCCC3)c(C)n1-c1cccc(Cl)c1", "activity change, negative = inhibition": 9.93}, {"compound": "Cc1cc(-c2nnc3n2CCCCC3)c(C)n1-c1cccc(C#N)c1", "activity change, negative = inhibition": 8.07}, {"compound": "Cc1cccc(-n2cnc3cc(C(=O)N4CCCC(C(F)(F)F)C4)ccc32)c1", "note": "(stereo not given)", "activity change, negative = inhibition": -12.2}, {"compound": "COc1ccc(-n2cnc3cc(C(=O)N4CCCCC4)ccc32)cc1", "activity change, negative = inhibition": -0.645}, {"compound": "O=C(c1ccc2c(c1)ncn2-c1cccc(Cl)c1)N1CCCCC1", "activity change, negative = inhibition": 6.78}, {"compound": "Cc1cccc(-n2cnc3cc(C(=O)N4CCCC(C)(C)C4)ccc32)c1", "activity change, negative = inhibition": 4.22}]}]}
